Measured values published in paper PMC5540273 (PLoS ONE, 2017).

Columns and labels:
Details in all cases: concentration: 1 μM,replicates: in singlicate; n = 1
ADCK4 = tested on: ADCK4
AKT1 = tested on: AKT1
AKT2 = tested on: AKT2
AKT3 = tested on: AKT3
ALK = tested on: ALK
AMPK-alpha1 = tested on: T1, AMPK-alpha1
T1 construct: gene PRKAA1

AMPK-alpha2 = tested on: T2, AMPK-alpha2
T2 construct: gene PRKAA2

ANKK1 = tested on: ANKK1
ARK5 = tested on: T3, ARK5
T3 construct: gene NUAK1

ASK1 = tested on: T4, ASK1
T4 construct: gene MAP3K5

ASK2 = tested on: T5, ASK2
T5 construct: gene MAP3K6

AURKA = tested on: AURKA
AURKB = tested on: AURKB
AURKC = tested on: AURKC
AXL = tested on: AXL
BIKE = tested on: T6, BIKE
T6 construct: gene BMP2K

BLK = tested on: BLK
BMPR1A = tested on: BMPR1A
BMPR1B = tested on: BMPR1B
BMPR2 = tested on: BMPR2
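Note: KINOMEscan kinase panel screen.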

Row | SMILES | %Inh (ADCK4) | %Inh (AKT1) | %Inh (AKT2) | %Inh (AKT3) | %Inh (ALK) | %Inh (AMPK-alpha1) | %Inh (AMPK-alpha2) | %Inh (ANKK1) | %Inh (ARK5) | %Inh (ASK1) | %Inh (ASK2) | %Inh (AURKA) | %Inh (AURKB) | %Inh (AURKC) | %Inh (AXL) | %Inh (BIKE) | %Inh (BLK) | %Inh (BMPR1A) | %Inh (BMPR1B) | %Inh (BMPR2)
1 | Cc1ccc2c(-c3ccnc(Nc4ccc(C(F)(F)F)cc4)n3)cnn2n1 [GW819776] | 35% | 0% | 0% | 0% | 0% | 11% | 8% | 0% | 0% | 0% | 0% | 11% | 32% | 4% | 0% | 12% | 0% | 13% | 0% | 32%
2 | CC(=O)c1c(-c2ccncc2)[nH]c(-c2ccncc2)c1C [GW493036] | 46% | 0% | 1% | 28% | 31% | 13% | 0% | 3% | 3% | 17% | 0% | 0% | 16% | 5% | 17% | 23% | 38% | 0% | 0% | 24%
3 | Cn1ccc2ncnc(Oc3ccc(NC(=O)Nc4cncc(C(F)(F)F)c4)c(Cl)c3)c21 | 0% | 6% | 13% | 0% | 0% | 0% | 0% | 0% | 0% | 0% | 0% | 0% | 25% | 0% | 59% | 0% | 9% | 0% | 0% | 0%
4 | C[C@@H]1CCN(C(=O)N2CCCC2)C[C@@H]1N(C)c1ncnc2[nH]ccc12 | 0% | 0% | 3% | 0% | 0% | 66% | 77% | 0% | 16% | 0% | 0% | 57% | 31% | 6% | 7% | 25% | 0% | 0% | 13% | 20%
5 | CCNCC(Cc1ccccc1)NC(=O)c1cc(Br)c(-c2ccnc3[nH]ccc23)s1.Cl.Cl (stereo not shown) [GSK1383280] | 89% | 93.7% | 81% | 88% | 42% | 49% | 45% | 8% | 60% | 0% | 0% | 96.2% | 93.6% | 86% | 63% | 79% | 0% | 0% | 0% | 0%
6 | CN1CCN(CCNc2nc3cc(Oc4ccc(NC(=O)Nc5cc(C(F)(F)F)ccc5F)cc4)ccc3[nH]2)CC1.Cl.Cl [GW768504] | 22% | 4% | 0% | 0% | 0% | 9% | 11% | 0% | 29% | 0% | 0% | 9% | 22% | 13% | 82% | 0% | 14% | 12% | 0% | 0%
7 | O=C(Nc1n[nH]c2cc(-c3ccco3)ccc12)C1CC1 [SB-737447] | 7% | 0% | 0% | 0% | 7% | 3% | 0% | 27% | 0% | 0% | 4% | 46% | 12% | 34% | 0% | 53% | 0% | 0% | 14% | 0%
8 | CC(=O)Nc1ccc(-c2cc3ncnc(SCC(=O)O)c3s2)cc1 | 0% | 0% | 28% | 16% | 7% | 2% | 0% | 22% | 0% | 0% | 0% | 4% | 97.1% | 32% | 36% | 19% | 0% | 8% | 0% | 7%
